The supplement of paper PMC10849652
Of roughly 7,900 targets only a part is listed; those with a hit were picked by preference. About 0.6% of all pairs of compound and target were hits. Values without a mark were called inactive.

How the values were obtained:
Test in all cases: log2 fold change, soluble protein after heating vs DMSO (PISA); higher = thermal stabilisation; K562 cells, 10 uM, 30 min; active = over 0.2 and 3.5 SD of the protein, either way, in both replicates (recomputed)
[1] = compound: C1COCCN1CCN2C3=CC=CC=C3N=C2NC(=O)C4=CC(=CC=C4)[N+](=O)[O-] [IRAK-1-4 Inhibitor I]
Outline: (§1)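 Values are thermal stability changes relative to control samples and are taken from duplicates. They are stated as log2 fold changes. Before quantification by TMTpro 16plex LC-MS/MS with equalised channel sums, K562 cells at 2×10^6 cells/mL were treated with 10 μM compound for 30 min, heated in aliquots for 3 min across 48°C-58°C, pooled, extracted in PBS with 0.5% NP-40 at 4°C, and centrifuged at 21,000xg for 90 min to give the soluble supernatant.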

[2] = compound: C=CC(=O)N1CCC[C@@H](n2nc(-c3ccc(Oc4ccccc4)cc3)c3c(N)ncnc32)C1 [ibrutinib]
Outline: as §1

[3] = compound: CC(=O)c1cnc2ccc(-c3cc(Cl)c(O)c(Cl)c3)nc2c1N[C@H]1CC[C@H](CN(C)C)CC1
Outline: as §1

[4] = compound: CC(C)(C)Cn1c(N)nc2ccc(-c3[nH]c(C(C)(C)C)nc3-c3ccc(F)cc3)nc21 [ralimetinib]
Outline: as §1

[5] = compound: CC(C)(O)CC(=O)NCCn1ccc2ncnc(Nc3ccc(Oc4cccc(C(F)(F)F)c4)c(Cl)c3)c21
Outline: as §1

[6] = compound: CC(C)C1=C2N=C(C=C(N2N=C1)NCC3=CC=CC=C3)NCCCCCCN
Outline: as §1

[7] = compound: CC(C)C[C@@H](C=O)NC(=O)[C@H](CC(C)C)NC(=O)[C@H](CC(C)C)NC(=O)OCc1ccccc1
Outline: as §1

[8] = compound: CC(C)N(C[C@H]1O[C@@H](n2cnc3c(N)ncnc32)[C@H](O)[C@@H]1O)[C@H]1C[C@@H](CCc2nc3cc(C(C)(C)C)ccc3[nH]2)C1 [pinometostat]
Outline: as §1

[9] = compound: CC1=C(C(CC(=O)N1)C2=CC=C(C=C2)C(F)(F)F)C(=O)NC3=C(C=C4C(=C3)C=NN4)F
Outline: as §1

[10] = compound: CC1=C(C2=C(C=C1)C(=O)C3=CC=CC=C3N2CCCN)C
Outline: as §1

[11] = compound: CC1=C(C=C(C=C1)NC(=O)C2=CC(=CC=C2)C(C)(C)C#N)NC3=CC4=C(C=C3)N=CN(C4=O)C
Outline: as §1

[12] = compound: CC1=C(C=C(C=C1)NC(=O)C2=CC(=CC=C2)N(C)C)NC(=O)C3=CC=C(C=C3)O
Outline: as §1

[13] = compound: CC1=CC=C(C=C1)SC2=C3C=C(SC3=CN=C2)C(=O)N
Outline: as §1

[14] = compound: CC1=NC(=CC=C1)C2=C(N=C(N2)C(C)(C)C)C3=CC4=NC=CN=C4C=C3
Outline: as §1

[15] = compound: CCCCN(Cc1ccc(C(=O)NO)cc1)C(=O)Nc1ccccc1 [Nexturastat A]
Outline: as §1

[16] = compound: CCCS(=O)(=O)Nc1ccc(F)c(C(=O)c2c[nH]c3ncc(-c4ccc(Cl)cc4)cc23)c1F [vemurafenib]
Outline: as §1

[17] = compound: CCCS(=O)(=O)Nc1ccc(F)c(C(=O)c2c[nH]c3ncc(Cl)cc23)c1F
Outline: as §1

[18] = compound: CCCc1cc(C)[nH]c(=O)c1CNC(=O)c1cc(-c2ccnc(N3CCN(C)CC3)c2)cc2c1cnn2C(C)C
Outline: as §1

[19] = compound: CCN(CC)Cc1ccc2cc(COC(=O)Nc3ccc(C(=O)NO)cc3)ccc2c1 [givinostat]
Outline: as §1

[20] = compound: CCN(CCCOc1ccc2c(Nc3cc(CC(=O)Nc4cccc(F)c4)[nH]n3)ncnc2c1)CCOP(=O)(O)O [barasertib]
Outline: as §1

UniProt Q9H000, sequence (Q9H000 whole entry, looked up): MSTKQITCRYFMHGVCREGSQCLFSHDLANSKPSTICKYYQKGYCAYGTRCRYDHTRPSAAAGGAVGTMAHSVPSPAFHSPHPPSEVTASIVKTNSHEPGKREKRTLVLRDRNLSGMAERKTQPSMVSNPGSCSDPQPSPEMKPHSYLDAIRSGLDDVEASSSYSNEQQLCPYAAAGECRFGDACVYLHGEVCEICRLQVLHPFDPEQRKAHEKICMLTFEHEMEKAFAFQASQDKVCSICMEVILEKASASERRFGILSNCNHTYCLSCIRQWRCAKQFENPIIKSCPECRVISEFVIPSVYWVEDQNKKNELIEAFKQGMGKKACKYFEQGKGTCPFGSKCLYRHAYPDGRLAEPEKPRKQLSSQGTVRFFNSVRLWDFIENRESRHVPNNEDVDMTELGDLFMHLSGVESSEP
UniProt O60361, sequence (O60361 whole entry, looked up): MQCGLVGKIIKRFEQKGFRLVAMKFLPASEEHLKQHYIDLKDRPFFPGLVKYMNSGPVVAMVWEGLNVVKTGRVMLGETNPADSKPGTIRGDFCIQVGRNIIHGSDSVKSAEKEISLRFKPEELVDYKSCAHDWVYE
UniProt O14524, sequence (O14524 whole entry, looked up): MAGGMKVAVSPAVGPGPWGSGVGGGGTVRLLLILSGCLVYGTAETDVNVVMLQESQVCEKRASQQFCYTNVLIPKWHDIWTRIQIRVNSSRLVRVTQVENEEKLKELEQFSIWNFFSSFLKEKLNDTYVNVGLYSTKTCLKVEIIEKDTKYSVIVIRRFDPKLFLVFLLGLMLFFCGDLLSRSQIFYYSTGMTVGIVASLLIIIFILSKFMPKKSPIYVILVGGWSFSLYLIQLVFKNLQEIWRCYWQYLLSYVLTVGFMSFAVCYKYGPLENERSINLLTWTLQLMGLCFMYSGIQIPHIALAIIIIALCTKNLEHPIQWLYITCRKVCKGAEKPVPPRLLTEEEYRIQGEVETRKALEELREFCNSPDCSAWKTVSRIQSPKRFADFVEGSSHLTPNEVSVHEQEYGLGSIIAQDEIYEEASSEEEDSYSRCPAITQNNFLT
UniProt P56556, sequence (P56556 whole entry, looked up): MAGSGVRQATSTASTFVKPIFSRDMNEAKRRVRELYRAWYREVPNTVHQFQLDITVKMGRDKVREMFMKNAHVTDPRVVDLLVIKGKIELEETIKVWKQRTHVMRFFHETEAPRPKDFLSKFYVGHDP
UniProt Q9Y2X3, sequence (Q9Y2X3 whole entry, looked up): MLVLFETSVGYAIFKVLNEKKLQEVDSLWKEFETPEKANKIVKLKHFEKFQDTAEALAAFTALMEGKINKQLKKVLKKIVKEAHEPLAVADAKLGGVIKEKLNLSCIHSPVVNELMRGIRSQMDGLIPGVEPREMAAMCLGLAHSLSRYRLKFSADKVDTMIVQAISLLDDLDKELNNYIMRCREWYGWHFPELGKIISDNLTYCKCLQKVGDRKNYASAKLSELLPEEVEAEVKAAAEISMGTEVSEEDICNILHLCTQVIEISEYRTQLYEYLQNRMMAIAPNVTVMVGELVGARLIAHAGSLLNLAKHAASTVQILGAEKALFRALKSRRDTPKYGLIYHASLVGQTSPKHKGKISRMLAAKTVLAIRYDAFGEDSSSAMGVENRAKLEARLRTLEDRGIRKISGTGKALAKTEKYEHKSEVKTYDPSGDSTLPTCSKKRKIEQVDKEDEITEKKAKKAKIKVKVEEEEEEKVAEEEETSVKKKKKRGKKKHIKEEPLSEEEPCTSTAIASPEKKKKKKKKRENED
UniProt Q8WV92, sequence (Q8WV92 whole entry, looked up): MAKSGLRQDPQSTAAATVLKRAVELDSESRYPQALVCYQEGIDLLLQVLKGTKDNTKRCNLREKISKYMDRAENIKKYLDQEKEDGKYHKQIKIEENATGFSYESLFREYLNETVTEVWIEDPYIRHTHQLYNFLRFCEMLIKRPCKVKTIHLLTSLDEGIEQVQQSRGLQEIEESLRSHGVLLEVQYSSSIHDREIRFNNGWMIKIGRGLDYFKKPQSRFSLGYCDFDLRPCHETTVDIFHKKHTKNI
UniProt Q9HAN9, sequence (Q9HAN9 whole entry, looked up): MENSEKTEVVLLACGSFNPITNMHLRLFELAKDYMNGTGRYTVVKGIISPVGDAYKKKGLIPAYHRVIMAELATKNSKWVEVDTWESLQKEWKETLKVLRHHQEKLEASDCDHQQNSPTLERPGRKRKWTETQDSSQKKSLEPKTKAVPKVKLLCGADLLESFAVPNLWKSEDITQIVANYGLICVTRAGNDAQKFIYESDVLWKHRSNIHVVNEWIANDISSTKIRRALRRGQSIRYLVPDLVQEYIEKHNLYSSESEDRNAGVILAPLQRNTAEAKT
UniProt Q9Y2A7, sequence (Q9Y2A7 whole entry, looked up): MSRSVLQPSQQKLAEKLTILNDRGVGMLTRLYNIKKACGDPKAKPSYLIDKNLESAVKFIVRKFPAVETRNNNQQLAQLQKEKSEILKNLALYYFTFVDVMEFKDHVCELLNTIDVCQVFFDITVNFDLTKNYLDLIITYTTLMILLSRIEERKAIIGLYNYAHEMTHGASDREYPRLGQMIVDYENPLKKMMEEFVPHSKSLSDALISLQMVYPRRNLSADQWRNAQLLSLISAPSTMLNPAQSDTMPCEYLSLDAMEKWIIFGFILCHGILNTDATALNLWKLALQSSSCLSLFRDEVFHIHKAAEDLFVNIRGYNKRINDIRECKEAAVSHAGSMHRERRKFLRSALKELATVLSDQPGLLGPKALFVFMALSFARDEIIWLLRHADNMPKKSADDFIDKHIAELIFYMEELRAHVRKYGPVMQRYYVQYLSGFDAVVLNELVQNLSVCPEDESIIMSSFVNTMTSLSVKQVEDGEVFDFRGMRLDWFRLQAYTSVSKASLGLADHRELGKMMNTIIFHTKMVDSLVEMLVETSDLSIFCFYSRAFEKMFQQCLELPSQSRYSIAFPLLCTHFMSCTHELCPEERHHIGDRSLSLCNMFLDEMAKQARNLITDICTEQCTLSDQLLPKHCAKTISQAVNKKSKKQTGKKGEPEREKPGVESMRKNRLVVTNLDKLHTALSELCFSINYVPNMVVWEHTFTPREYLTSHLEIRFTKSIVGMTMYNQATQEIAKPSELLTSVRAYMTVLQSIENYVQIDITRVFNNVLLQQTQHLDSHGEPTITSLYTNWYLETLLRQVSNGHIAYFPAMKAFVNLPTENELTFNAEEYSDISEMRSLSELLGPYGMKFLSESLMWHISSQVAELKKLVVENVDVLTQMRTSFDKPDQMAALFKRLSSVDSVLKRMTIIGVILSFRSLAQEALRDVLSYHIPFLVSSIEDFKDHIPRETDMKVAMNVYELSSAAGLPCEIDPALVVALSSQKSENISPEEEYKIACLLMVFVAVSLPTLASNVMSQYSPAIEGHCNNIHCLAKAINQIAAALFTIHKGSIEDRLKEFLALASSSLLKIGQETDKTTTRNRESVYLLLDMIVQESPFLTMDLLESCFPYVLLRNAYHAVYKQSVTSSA
UniProt O00566, sequence (O00566 whole entry, looked up): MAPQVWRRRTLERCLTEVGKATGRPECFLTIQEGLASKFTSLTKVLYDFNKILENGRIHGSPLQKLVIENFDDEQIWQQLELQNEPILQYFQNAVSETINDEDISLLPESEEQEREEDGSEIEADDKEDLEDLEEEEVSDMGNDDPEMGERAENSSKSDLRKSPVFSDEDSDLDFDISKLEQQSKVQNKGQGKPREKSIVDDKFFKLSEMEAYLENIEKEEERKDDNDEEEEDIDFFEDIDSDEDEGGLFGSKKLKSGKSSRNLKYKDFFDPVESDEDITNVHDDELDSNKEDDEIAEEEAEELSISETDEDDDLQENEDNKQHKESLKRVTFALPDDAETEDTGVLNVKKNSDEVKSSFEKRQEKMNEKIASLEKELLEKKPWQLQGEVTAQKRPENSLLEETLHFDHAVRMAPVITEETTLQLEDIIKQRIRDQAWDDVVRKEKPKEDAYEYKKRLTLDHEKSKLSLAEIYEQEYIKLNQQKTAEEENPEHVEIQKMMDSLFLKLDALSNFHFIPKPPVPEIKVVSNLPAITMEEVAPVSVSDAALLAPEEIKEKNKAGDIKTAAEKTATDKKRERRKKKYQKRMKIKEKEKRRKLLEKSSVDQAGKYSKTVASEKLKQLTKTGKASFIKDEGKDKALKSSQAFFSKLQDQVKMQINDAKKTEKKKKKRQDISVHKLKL
UniProt O43181, sequence (O43181 whole entry, looked up): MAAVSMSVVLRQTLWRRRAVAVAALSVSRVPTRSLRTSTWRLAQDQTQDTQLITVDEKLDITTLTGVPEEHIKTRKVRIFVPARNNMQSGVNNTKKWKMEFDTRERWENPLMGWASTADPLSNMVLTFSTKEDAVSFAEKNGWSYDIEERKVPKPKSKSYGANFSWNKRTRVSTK
UniProt Q96IV0, sequence (Q96IV0 whole entry, looked up): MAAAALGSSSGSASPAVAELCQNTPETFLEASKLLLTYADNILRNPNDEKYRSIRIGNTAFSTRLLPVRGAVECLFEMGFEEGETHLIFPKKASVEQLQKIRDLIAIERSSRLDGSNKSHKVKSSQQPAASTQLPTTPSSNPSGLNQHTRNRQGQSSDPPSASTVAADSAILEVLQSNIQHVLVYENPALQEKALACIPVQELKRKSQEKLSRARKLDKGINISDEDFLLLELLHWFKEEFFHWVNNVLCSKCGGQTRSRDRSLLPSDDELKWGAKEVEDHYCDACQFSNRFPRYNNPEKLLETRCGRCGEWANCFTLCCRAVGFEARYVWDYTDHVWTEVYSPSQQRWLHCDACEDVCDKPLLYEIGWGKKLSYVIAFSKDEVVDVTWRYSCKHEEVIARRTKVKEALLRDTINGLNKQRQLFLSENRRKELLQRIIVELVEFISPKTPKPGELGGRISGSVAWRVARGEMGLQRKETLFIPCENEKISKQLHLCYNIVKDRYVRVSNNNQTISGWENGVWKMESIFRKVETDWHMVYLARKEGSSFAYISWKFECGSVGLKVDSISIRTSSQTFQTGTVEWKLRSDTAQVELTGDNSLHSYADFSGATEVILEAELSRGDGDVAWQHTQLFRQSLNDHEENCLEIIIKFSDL

Target	log2 fold change [1]	log2 fold change [2]	log2 fold change [3]	log2 fold change [4]	log2 fold change [5]	log2 fold change [6]	log2 fold change [7]	log2 fold change [8]	log2 fold change [9]	log2 fold change [10]	log2 fold change [11]	log2 fold change [12]	log2 fold change [13]	log2 fold change [14]	log2 fold change [15]	log2 fold change [16]	log2 fold change [17]	log2 fold change [18]	log2 fold change [19]	log2 fold change [20]
NDUFA6 (UniProt P56556)	-0.004	-0.031	-0.092	-0.046	-0.214	-0.05	-0.045	-0.083	-0.03	0.175	0.029	-0.082	0.1	0.125	-0.067	0.04	0.198	-0.064	0.047	0.035
NGLY1 (UniProt Q96IV0)	-0.091	-0.052	-0.059	0.018	-0.07	-0.071	0.036	0.088	0.04	0.123	-0.034	-0.039	0.052	-0.016	0.102	0.009	0.026	0.016	0.036	0.024
NDUFS4 (UniProt O43181)	0.076	0.029	0.062	0.015	0.022	0.007	0.274 (active)	0.013	0.046	-0.193	0.03	0.024	-0.069	-0.033	0.032	-0.061	-0.06	-0.033	-0.083	-0.062
MRPS16 (UniProt Q9Y3D3)	-0.082	0.02	-0.047	-0.008	-0.034	-0.19	0.015	0.021	0	-0.126	0.055	-0.052	0.006	0.132	0.124	-0.014	0.062	0.032	0.031	-0.084
MITD1 (UniProt Q8WV92)	-0.043	0.03	0	-0.002	-0.296	-0.77 (active)	-0.002	0.082	-0.101	0.047	-0.124	0.072	-0.043	-0.043	-0.026	0.069	0	-0.093	-0.047	0.042
MKRN2 (UniProt Q9H000)	-0.063	0.026	-0.137	0.034	0.017	0.032	0.089	0.094	-0.017	-0.064	0.147	0.059	-0.002	0.086	0.091	0.095	0.035	-0.045	0.083	-0.098
NOP58 (UniProt Q9Y2X3)	-0.06	0.039	-0.117	-0.008	0.06	0.052	0.117	0.128	-0.035	-0.029	-0.055	-0.012	-0.058	-0.073	0.161	0.046	0.041	0.081	0.072	-0.075
NEMP1 (UniProt O14524)	0.003	-0.01	-0.081	-0.03	-0.023	-0.508 (active)	0.08	0.009	0.099	-0.119	-0.051	0.037	0.031	-0.022	-0.057	-0.084	-0.041	-0.001	-0.061	-0.034
ORC3 isoform 2 (UniProt Q9UBD5)	-0.113	-0.015	-0.132	-0.059	-0.383	-0.338	-0.013	0.012	0.045	-0.049	-0.027	-0.056	0.146	0.075	-0.124	0.012	0.143	0.044	0.145	0.178
MRPS17 (UniProt Q9Y2R5)	-0.192	0.06	-0.029	0.032	-0.054	0.014	0.025	-0.027	-0.049	-0.2	0.055	-0.095	-0.014	0.008	0.085	0.084	0.031	0.095	-0.103	0.01
NMNAT1 (UniProt Q9HAN9)	-0.007	0.073	0.05	0.18	0.13	0.093	0.168	0.429	0.051	-0.674 (active)	-0.079	0.006	-0.09	-0.196	0.132	-0.162	-0.139	0.178	0.042	-0.064
NME2P1 (UniProt O60361)	-0.019	-0.18	-0.033	0.032	-0.024	-0.072	-0.135	0.037	0.149	0.031	0.06	0.017	0.065	0.004	-0.164	0.038	-0.043	-0.102	0.09	0.12
NCKAP1 isoform 2 (UniProt Q9Y2A7)	0	0.002	-0.063	0.07	-0.038	-0.047	-0.037	0.01	0.017	-0.009	0.039	0.009	0.004	0.033	0.02	0.036	0.015	0.064	0.021	-0.009
MPHOSPH10 (UniProt O00566)	-0.215	-0.022	-0.064	0.144	0.089	-0.071	0.053	0.113	0.021	-0.56	0.052	-0.01	-0.031	-0.079	0.098	-0.041	0.009	0.047	0.087	-0.107
NIBAN1 (UniProt Q9BZQ8)	-0.125	0	-0.163	0.084	-0.07	-0.277 (active)	0.037	0.068	-0.002	0.02	0.05	-0.036	0.102	0.01	0.077	0.046	0.083	0.039	0.05	0.063
